Structures can show the parent of a compound that is named as a salt.

This is an account of results in the supplement of paper PMC3414501.

The subject of assay [1] is S. cerevisiae SK1 pCDA2-eGFP (USY613), sporulating. As to the kind of experiment: CDA2-GFP sporulation assay sensitivity score (z-score vs DMSO controls); higher = stronger inhibition of sporulation, active = hit call of the paper.
Assay [2] relates to S. cerevisiae NKY1551 his4x/his4B, sporulating. Put plainly: HIS4 meiotic recombination assay sensitivity score (z-score vs DMSO controls); higher = stronger inhibition of sporulation/recombination, active = hit call of the paper.
In assay [3] the test system is S. cerevisiae AD1-9 (efflux-pump deficient), vegetative growth in YPD. As to the kind of experiment: growth sensitivity score (doubling time z-score vs DMSO controls); higher = slower growth, strongly negative scores also mark growth inhibition (complete suppression), active = hit call of the paper. In a few lines: (§1)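 Yeast (Saccharomyces cerevisiae BY4741 and AD1-9) was grown in rich medium in microtiter plates from a starting OD600 of 0.065, with optical density read every 15 min over 24 hours. The growth sensitivity score was the difference between compound and solvent-only means, divided by the solvent-only standard deviation. Every experiment had eight solvent-only wells.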

For assay [4], the system named is S. cerevisiae BY4741 (wild-type), vegetative growth in YPD. The assay is described as above. The gist of the method: as §1
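Throughout, for CDA2-GFP sporulation assay sensitivity score (z-score vs DMSO controls): active if sensitivity score above 5.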
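Throughout, for HIS4 meiotic recombination assay sensitivity score (z-score vs DMSO controls): active if sensitivity score above 5.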

`CC(C)(C)C(O)/C=C/c1ccc2c(c1)OCO2` (centres undefined) [Stiripentol] (stock concentration (mM, diluted 1:100): 10): the “CDA2-GFP sporulation assay sensitivity score” value in assay [1] was 5.09 (inactive). In assay [2], the “HIS4 meiotic recombination assay sensitivity score” value is 1.81 (inactive). Besides, the growth sensitivity score in assay [3] is 5.27 (active); in assay [4], 2.6 (active).
Consider `OCc1cc(C(O)CNCCCCCCOCCCCc2ccccc2)ccc1O` (centres undefined) [Salmeterol] (stock concentration (mM, diluted 1:100): 10), for which the “CDA2-GFP sporulation assay sensitivity score” value in assay [1] is 10.5 (inactive). Moreover, the “HIS4 meiotic recombination assay sensitivity score” value in assay [2] was 0.79 (inactive). The results for the growth sensitivity score in assay [3] and in assay [4] were 41.2 (active) and 3.81 (active), respectively.
As to `O=c1n(CCCN2CCN(c3cccc(Cl)c3)CC2)nc2ccccn12` [Trazodone hydrochloride] (stock concentration (mM, diluted 1:100): 10), the “CDA2-GFP sporulation assay sensitivity score” value in assay [1] is 5.45 (inactive). Moreover, in assay [2], the “HIS4 meiotic recombination assay sensitivity score” value is -0.45 (inactive). For the same compound, the growth sensitivity score in assay [3] is -3.23; in assay [4], 0.24 (inactive).
In the same order, the values of `CSc1nc2cc(Cl)c(Oc3cccc(Cl)c3Cl)cc2[nH]1` [Triclabendazole] (stock concentration (mM, diluted 1:100): 10) are 0.58 (inactive), -1.98 (inactive), 74.8 (active) and 168 (active).
In the same order, the values of `O=C(O)CCc1nc(-c2ccccc2)c(-c2ccccc2)o1` [Oxaprozin] (stock concentration (mM, diluted 1:100): 10) are -0.84 (inactive), -0.23 (inactive), 5.72 (active) and 0.61 (inactive).
In the case of `CCCN[C@H]1CCc2nc(N)sc2C1` [Pramipexole hydrochloride] (stock concentration (mM, diluted 1:100): 7.1), the “CDA2-GFP sporulation assay sensitivity score” value in assay [1] was -0.08 (inactive). For the same compound, the “HIS4 meiotic recombination assay sensitivity score” value in assay [2] is -0.03 (inactive). For the same compound, the growth sensitivity score in assay [3] is -2.17; in assay [4], -0.39 (inactive).
